APE1 inh-1: inhibitors of human APE1 endonuclease. P27695. recombinant APE1, TAMRA/BHQ-2 abasic DNA cleavage fluorescence. Potency, µM (highest dose often 65.8 µM), for inactives: at the top dose activity change, negative = inhibition, hits mostly inhibitors. 350,000 tested, 0.35% active;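 note: plate controls were vehicle for no effect and reference inhibitor for full effect; nearly all actives have a fitted effect of over 55% in size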
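Substrate: short duplex with […] THF abasic site, 5'-TAMRA and 3'-BHQ-2, 50 nM final. APE1 at 0.75 nM, preincubated 15 min RT with compound. Fluorescence increase from first to third read measured activity.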
L3MBTL1 inh: blocks human L3MBTL1. Q9Y468. AlphaScreen L3MBTL1–H3K9me1 peptide binding. Potency, µM (highest dose often 57.1 µM), for the others: top-dose activity, negative = inhibition, most hits filed as inhibitors. 230,000 tested, 0.66% active; note: nearly all actives have a fitted effect of over 60% in size
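L3MBTL1 50 nM + b-AHA-H3(1-15)K9me1 75 nM, 30 min RT; compound added, 30 min RT; streptavidin donor/Ni-chelate acceptor beads 10 ug/mL each final, 30 min RT dark; AlphaScreen read.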
BLM helicase inh: Bloom syndrome helicase (human) inhibition | P54132 | 350,000 tested, 0.2% active | recombinant BLM DNA unwinding, fluorescence dequenching | Potency, µM (series often up to 56.1 µM), without a hit: at the top dose activity change, negative = inhibition, hits mostly inhibitors;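 note: plate controls were vehicle for no effect and no enzyme for full effect; nearly all actives have a fitted effect of over 35% in size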
RECQ1 helicase: blocks DNA unwinding by human RECQ1 | P46063 | RECQ1 DNA unwinding, red fluorescence kinetic read | Potency, µM (titrated, usually from 57.3 µM), for inactives: at the highest dose activity, negative = inhibition, most hits filed as inhibitors | 240,000 tested, 0.54% active;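 note: plate controls were vehicle for no effect and no enzyme for full effect; nearly all actives have a fitted effect of over 30% in size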
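RECQ1T1 50 nM; forked duplex (20 bp + 30-nt ss tails) 200 nM, ATP 2 mM final; pH 8.0, 2 mM MgCl2, 2.5 ug/ml poly(dI-dC); 15 min compound preincubation; discontinuous kinetic read over 2 h at RT.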
JMJD2E inh: JMJD2E (human) inhibition | JMJD2E catalytic domain, FDH-coupled NADH fluorescence (FDH is formaldehyde dehydrogenase) | B2RXH2 | AID 2147 | 230,000 tested, 1.6% active | Potency, µM (titrated, usually from 57.1 µM), for the others: at the highest dose activity change, negative = inhibition, hits mostly inhibitors; active = well fitted inhibition curve with a large enough effect, not every such curve was filed as active; inconclusive = small, poorly fitted or top-dose-only effect, or another doubt; inactive = no such curve, though single readings can be large or run the other way;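 note: 0% = wells with enzyme and -100% = buffer wells without enzyme; nearly all actives have a fitted effect of over 50% in size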
Target sequence (B2RXH2 1-337 limits assumed): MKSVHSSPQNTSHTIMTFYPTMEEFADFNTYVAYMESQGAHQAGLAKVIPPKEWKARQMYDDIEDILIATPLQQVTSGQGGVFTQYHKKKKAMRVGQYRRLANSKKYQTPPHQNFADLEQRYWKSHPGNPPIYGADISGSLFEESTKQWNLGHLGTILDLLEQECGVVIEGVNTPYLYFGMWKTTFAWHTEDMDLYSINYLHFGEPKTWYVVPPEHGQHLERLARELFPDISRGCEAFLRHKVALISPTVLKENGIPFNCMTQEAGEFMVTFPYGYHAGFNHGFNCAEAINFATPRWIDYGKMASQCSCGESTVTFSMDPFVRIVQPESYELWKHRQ
GoLoco inh red: blocks human Gai1 binding to RGS12 GoLoco peptide, red readout; AID 880; Gai1:RGS12 GoLoco peptide FP, rhodamine, 10 min; 230,000 tested, 0.44% active; Potency, µM (highest dose often 61.6 µM), for inactives: at the highest dose activity, negative = inhibition, actives largely listed as inhibitors; active = well fitted inhibition curve with a large enough effect, not every such curve was filed as active; inactive = no such curve, though single readings can be large or run the other way; note: nearly all actives have a fitted effect of over 30% in size
Target sequence (P63096 whole entry, looked up): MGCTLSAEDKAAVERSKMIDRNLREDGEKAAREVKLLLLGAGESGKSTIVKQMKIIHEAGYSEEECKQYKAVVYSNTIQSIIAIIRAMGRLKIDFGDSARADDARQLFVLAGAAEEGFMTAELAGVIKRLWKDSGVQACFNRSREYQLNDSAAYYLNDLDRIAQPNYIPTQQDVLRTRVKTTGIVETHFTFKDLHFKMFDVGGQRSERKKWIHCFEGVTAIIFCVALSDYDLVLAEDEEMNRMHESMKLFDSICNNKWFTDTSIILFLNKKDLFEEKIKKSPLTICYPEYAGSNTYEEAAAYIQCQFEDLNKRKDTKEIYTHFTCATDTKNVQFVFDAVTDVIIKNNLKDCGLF
DNA dye displace: DNA dye displacement counter-screen activity; shares compounds with APE1 inh-1; DNA fluorescent dye displacement counterscreen, fluorescence; Potency, µM (series often up to 28.5 µM), without a hit: at the highest dose activity change, negative = inhibition, usual class: inhibitors; 480 tested, 7% active;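 note: loss of thiazole orange fluorescence as the dye is displaced from duplex DNA; 0% = ThO with dsDNA and no compound and -100% = ThO without dsDNA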
Endo IV inh: blocks E. coli endonuclease IV DNA cleavage; 560 tested, 4% active; E. coli Endo IV, fluorogenic AP-site DNA cleavage; shares compounds with APE1 inh-1; Potency, µM (top dose mostly 27.1 µM), without a hit: at the highest dose activity change, negative = inhibition, actives largely listed as inhibitors;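 note: plate controls were uninhibited enzyme wells for no effect and no enzyme buffer wells for full effect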
APE1 inh-2: confirmation of inhibitors of human APE1 endonuclease; shares compounds with APE1 inh-1; purified APE1, fluorogenic abasic-site DNA cleavage; AID 2572; Potency, µM (titrated, usually from 57.1 µM), inactives show top-dose activity change, negative = inhibition, actives largely listed as inhibitors; 750 tested, 44% active; note: nearly all actives have a fitted effect of over 30% in size
APE1 FP inh: displaces DNA from human APE1 in FP assay; APE1 binding to TAMRA-labelled double-stranded DNA, fluorescence polarization displacement; AID 2573; 480 tested, 7% active; shares compounds with APE1 inh-1; Potency, µM (top dose mostly 28.5 µM), for the others: top-dose activity, negative = inhibition, most hits filed as inhibitors
Numbers without * were called inactive; i = inactive; ? = inconclusive; . = not tested or not shown; [ ] = dose if it differs, or a comment. This excerpt belongs to a sample that is enriched for hits. Unless noted, calls come from the whole dose curve; as a rule, active = well fitted curve in the direction sought with a large enough effect; inconclusive = small, poorly fitted or top-dose-only effect, or another doubt; inactive = no such curve, though single readings can be large; an effect the other way counts as inactive or inconclusive. Unless noted, % is set by controls: 0 for no effect and ±100 for the full control effect; potency is the fitted concentration of half-maximal effect.

SMILES	APE1 inh-1	L3MBTL1 inh	BLM helicase inh	RECQ1 helicase	JMJD2E inh	GoLoco inh red	APE1 inh-2	others
Cc1noc(-c2ccc(N3CCCCC3C)c([N+](=O)[O-])c2)n1 (stereo not drawn)	.	.	-11%	.	.	.	.
COc1c(O)cc2c(c1O)C(=O)CC(c1ccccc1)O2 (stereo not drawn)	25µM*	5%	-3%	-10%	-6%	3%	-11%[24.4 µM]	DNA dye displace=-3%;Endo IV inh=2%;APE1 FP inh=0%
Cc1ccc(/C=N/NC(=O)CNC(=O)c2cccs2)cc1	21%	.	0%	.	.	.	.
O=C1CSC2(C(=O)N(Cc3c(F)cccc3Cl)c3ccccc32)N1c1ccc(F)c(F)c1 (stereo not drawn)	.	.	-7%	.	.	.	.
CCCc1cc(=O)[nH]c(SCc2nc(-c3ccc(OCC)cc3)no2)n1	.	.	-2%	.	.	.	.
Cc1ccc(C(=O)Nc2nc3nc(-c4ccccc4)cc(=O)n3[nH]2)cc1	-1%	.	1%	-5%	-8%	17%	?
Cc1ccc(N=Nc2c(O)[nH]c3ccc(F)cc23)cc1	3%	-7%	5%	-20%	-22%	2%	.
Cc1cccc(N2NC(=O)/C(=C/c3ccc(-c4ccc(Cl)c(C(=O)O)c4)o3)C2=O)c1	18µM*	.	-12%	?	?	-11%	?	DNA dye displace=-14%;Endo IV inh=2%;APE1 FP inh=1%
Cn1c2cc(B(O)O)sc2c2cnn(Cc3c(F)cccc3Cl)c(=O)c21	?	5%	.	.	.	.	.
CCOc1ccccc1NC(=O)C(CC)n1c(C(=O)OC)cc2occc21 (stereo not drawn)	.	.	-10%	.	.	.	.
O=C(O)c1ccccc1-n1cccc1C(=O)O	?	?	-5%	-9%	-11%	5%	13µM*	DNA dye displace=-5%;Endo IV inh=0%;APE1 FP inh=?
CCOc1ccc(NC(=O)C2CCN(S(=O)(=O)c3ccc4c(c3)oc(=O)n4C)CC2)cc1	.	.	-4%	.	.	.	.
CCC1=NNc2cccc3c(OC)ccc1c23	?	.	?	-17%	5µM*	18µM*	-6%[24.4 µM]	DNA dye displace=?;Endo IV inh=8%;APE1 FP inh=1%
C/C(CCN1CCCCc2nc(C)c(C)cc21)=N\OC[C@@H](O)COCc1ccco1	28%[12.4 µM]	.	4%[12.4 µM]	9%[11.5 µM]	.	.	.
CC#CCN1c2ccccc2[C@]23C[C@@H](C(=O)OC)N(S(=O)(=O)c4c(C)noc4C)C2=NC(C(=O)OC)=C(C(=O)OC)[C@H]13	-5%[12.4 µM]	.	-8%[12.4 µM]	-9%[11.5 µM]	4%[11.4 µM]	4%[14.2 µM]	.
O=C(Nc1ccc(-c2ccc3nncn3n2)cc1)c1ccc(Br)o1	-2%	.	-11%	-25%	?	12%	-41%
CN(C)S(=O)(=O)c1cccc2c1C(=O)c1ccccc1C2=O	-5%	-11%	-2%	7%	2%	-10%	.
Cc1ccccc1-c1ccc2ncnc(NCc3cccs3)c2c1	7.1µM*	.	-25%	?	.	109%	14µM*	DNA dye displace=?;Endo IV inh=-96%[57.1 µM];APE1 FP inh=46%[57.1 µM]
COc1ccc(NS(=O)(=O)c2ccc(O)c(C(=O)OCC(=O)NC(C)C3CC4CCC3C4)c2)cc1 (stereo not drawn)	22µM*	-13%	-12%	-14%	-26%	8%	?	DNA dye displace=?;Endo IV inh=-6%;APE1 FP inh=?
Cc1cc(N/N=C/c2ccccc2Br)nc2ccccc12	2%	14%	-2%	-4%	-23%	0%	.
CC(=O)OC1CC2C(C)(C)C(O)CC[C@@]2(C)C2CC[C@@]3(C)C(c4ccoc4)OC(=O)C4OC43[C@]12C (stereo partly drawn)	?	.	-3%	-6%	7%	2%	?	DNA dye displace=1%[57.1 µM];Endo IV inh=1%[57.1 µM];APE1 FP inh=0%[57.1 µM]
O=[N+]([O-])c1cccc2c(S(=O)(=O)N3CCCCC3)cccc12	45%	.	-10%	.	.	.	.
N=C1C(c2nc3ccccc3s2)=C(O)CN1NC(=O)c1ccccc1[N+](=O)[O-]	8%	-5%[2.29 µM]	-2%	i	-11%	2%	.
Cc1ccc(S(=O)(=O)c2c(N)n(CCCN(C)C)c3nc4ccccc4nc23)cc1	3%	12%	-4%	-2%	?	6%	.
N#C/C(=C/c1ccc(-c2cc(C(=O)O)cc(C(=O)O)c2)o1)c1nc2ccccc2s1	?	.	55%	?	?	102%	14µM*	DNA dye displace=?;Endo IV inh=?;APE1 FP inh=-8%
Cc1ccn2c(=O)nc(SCC(=O)Nc3cccc4ccccc34)nc2c1	18%	?	.	.	.	.	.
O=C(Cn1cncn1)N/N=C/c1ccccc1O	2%	.	-3%	7%	?	4%	.
COc1ccc(OC)c(-c2csc(N(Cc3ccco3)C(=O)c3ccco3)n2)c1	?	.	-16%	-7%	42%	4%	?	DNA dye displace=-11%;Endo IV inh=?;APE1 FP inh=-3%
COc1ccc(/C(C)=N/Nc2ccccc2Cl)c(O)c1	?	-15%	-5%	-10%	-28%	-11%	?

Compound activity deposited in PubChem by National Center for Advancing Translational Sciences (NCATS).
